Inconclusive results are not listed. Active and inactive are the calls of the source. Calls follow the shape of the full dose curve.
Test: A qHTS for Small Molecule Inhibitors of Shiga Toxin (Confirmatory); also: nearly all actives have a fitted effect of over 75% in size; as to activity, positive = inhibition of toxin: 0% is about no effect
Conditions: Cell-based Shiga toxin protection reporter assay; series mostly up to 38.3 µM; activity, positive = inhibition of toxin: at the top concentration
Potency is read from the fitted curve at half-maximal effect.

Q: Which “activity, positive = inhibition of toxin” value does the source give for `CCN(CCn1cccn1)Cc1nc(-c2ccccc2)no1` here?
A: 7.23% (inactive)

Q: With `Cc1oncc1-c1csc(-c2ccccc2Cl)n1` as the compound, how does the Potency read?
A: 7.98 µM (active)

Q: Which “activity, positive = inhibition of toxin” value does the source give for `CCCc1cc(=O)oc2cc(C)cc(OCC(=O)NCc3ccccn3)c12` here?
A: -31.3% (inactive)

Q: Which “activity, positive = inhibition of toxin” value does the source give for `COc1ccc2nc3cc(Cl)ccc3c(NCCCN3CCN(CCCNc4c5ccc(Cl)cc5nc5ccc(OC)cc45)CC3)c2c1` here?
A: -9.56% (inactive)

Q: With `CC(=O)c1ccc(N2CCN(C(=O)c3ccc4nc[nH]c4c3)CC2)cc1` as the compound, how does the “activity, positive = inhibition of toxin” value read?
A: 21.4% (inactive)

Q: For `N#Cc1ccc(N=c2ssnc2Cl)cc1`, which “activity, positive = inhibition of toxin” value is on record?
A: 16.9% (inactive)

Q: With `N#Cc1cc2c(nc1SCC(=O)Nc1cc(Cl)ccc1Cl)C1CCN2CC1` as the compound, how does the Potency read?
A: 12.6 µM (active)

Q: With `CNC(=O)CSc1nnc(-c2cc(C)cc(C)c2)o1` as the compound, how does the “activity, positive = inhibition of toxin” value read?
A: 43.7% (inactive)

Q: Which “activity, positive = inhibition of toxin” value does the source give for `COc1ccc(N(CCC#N)S(=O)(=O)c2ccc(Cl)cc2)cc1` here?
A: 5.18% (inactive)

Q: Which “activity, positive = inhibition of toxin” value does the source give for `CSc1nc(C)c2cc(C)oc2n1` here?
A: -1.75% (inactive)

Q: With `CC1Cc2ccccc2N1Cc1cc(=O)n2ccsc2n1` (stereo not drawn) as the compound, how does the “activity, positive = inhibition of toxin” value read?
A: -26.7% (inactive)

Q: With `NNC(=O)c1ccc(NS(=O)(=O)c2ccc(Br)cc2)cc1` as the compound, how does the “activity, positive = inhibition of toxin” value read?
A: 3.16% (inactive)

Q: Which Potency does the source give for `Cc1cccc(Cn2cc(SCC(=O)Nc3nccs3)c3ccccc32)c1` here?
A: 8.95 µM (active)

Q: Which Potency does the source give for `O=C(Sc1cccc2cccnc12)c1ccccc1Br` here?
A: 8.95 µM (active)

Q: Which “activity, positive = inhibition of toxin” value does the source give for `O=C(NNC(=O)c1nc(Cl)ccc1Cl)c1ccc(F)cc1` here?
A: 23.4% (inactive)

Q: With `COc1ccccc1C(=O)Nc1nnc(SCC(=O)Nc2ccc3c(c2)oc2ccccc23)s1` as the compound, how does the Potency read?
A: 3.18 µM (active)

Q: With `COc1ccccc1NC(=O)CSc1nnc(-c2ccco2)n1Cc1ccco1` as the compound, how does the “activity, positive = inhibition of toxin” value read?
A: 2.84% (inactive)

Q: For `Cc1ccc2c(c1)N(CC(=O)N1CCCC1)C(=O)CO2`, which “activity, positive = inhibition of toxin” value is on record?
A: -17.2% (inactive)

Q: For `O=C(/C=C/Nc1ccc(F)cc1F)c1ccco1`, which Potency is on record?
A: 0.225 µM (active)

Q: Which “activity, positive = inhibition of toxin” value does the source give for `Cc1cccc(C(=O)NC(NCCc2ccccc2)C(Cl)(Cl)Cl)c1` (stereo not drawn) here?
A: 24.6% (inactive)

Q: Which “activity, positive = inhibition of toxin” value does the source give for `COc1ccccc1N(CCC#N)C(=O)CSc1nc(-c2ccccc2)cn1N` here?
A: 28.7% (inactive)

Q: For `Cc1cc(NC(=O)CSc2nc3ccsc3c(=O)n2Cc2ccccn2)n[nH]1`, which Potency is on record?
A: 25.2 µM (active)

Q: Which Potency does the source give for `CCOC(=O)c1cnc2c(-c3cccc(Br)c3)cnn2c1C` here?
A: 3.56 µM (active)

Q: Which “activity, positive = inhibition of toxin” value does the source give for `Cc1cc(C)nc(SCC(=O)Nc2cc(C)on2)n1` here?
A: -32.1% (inactive)

Q: Which “activity, positive = inhibition of toxin” value does the source give for `COc1cccc(/C=C/C(=O)c2cccc([N+](=O)[O-])c2)c1OC` here?
A: 39.5% (inactive)

Q: Which “activity, positive = inhibition of toxin” value does the source give for `CSCc1cc(N2CCOCC2)nc(SCc2ccc(Cl)cc2Cl)n1` here?
A: -1.1% (inactive)

Q: For `Cc1ccc(NC(=S)c2nc3ccccc3s2)cc1`, which Potency is on record?
A: 0.895 µM (active)

Q: For `O=C(COc1ncnc2ccccc12)NCCC1=CCCCC1`, which “activity, positive = inhibition of toxin” value is on record?
A: 11.9% (inactive)

Q: With `CN1CCN(C(=O)CN(C)S(=O)(=O)c2ccc(F)cc2)CC1` as the compound, how does the “activity, positive = inhibition of toxin” value read?
A: 45.5% (inactive)

Q: Which “activity, positive = inhibition of toxin” value does the source give for `CSc1nc(SCCO)c2sc3nc(-c4ccco4)c4c(c3c2n1)CC(C)(C)OC4` here?
A: 24.5% (inactive)

Q: Which “activity, positive = inhibition of toxin” value does the source give for `N=c1c(S(=O)(=O)c2ccc(Cl)cc2)cc2c(=O)n3ccccc3nc2n1C1CCCCC1` here?
A: -11.7% (inactive)

Q: Which Potency does the source give for `CNC(=O)c1cccn(Cc2ccc(C(F)(F)F)cc2)c1=O` here?
A: 0.1 µM (active)

Q: For `COc1ccccc1C(=O)CSc1nccn1C`, which Potency is on record?
A: 28.3 µM (active)

Q: Which “activity, positive = inhibition of toxin” value does the source give for `Cc1ccc2c(N)[nH]nc2n1` here?
A: -50.9% (inactive)

Q: With `Cc1nn(-c2ccc(C(=O)O)cc2)c2c1C(=O)CC(C)(C)C2` as the compound, how does the “activity, positive = inhibition of toxin” value read?
A: -21.4% (inactive)

Q: Which Potency does the source give for `Cc1ccc2c(CN3CCCCC3C)cc(=O)oc2c1C` (stereo not drawn) here?
A: 0.01 µM (active)

Q: With `O=C(NCCN1C(=O)S/C(=C\c2ccc(Cl)cc2)C1=O)c1ccc(F)c(S(=O)(=O)N2CCOCC2)c1` as the compound, how does the Potency read?
A: 6.34 µM (active)

Q: For `O=C(CCS(=O)(=O)c1cccs1)Nc1ccc(C(=O)NCc2cccs2)cc1`, which “activity, positive = inhibition of toxin” value is on record?
A: -9.28% (inactive)

Source: PubChem BioAssay AID2320 (National Center for Advancing Translational Sciences (NCATS), 2010)
